Measurements published in PubChem BioAssay AID1159580 (chemical genetic matrix, 2015).
Several values for one entry are separate records, joined by “and”; a condition that tells them apart may be missing. Equal entries are not always repeated. Screen size: about 5,500 compounds; about 2,000 (36%) were called active. About 18% were inconclusive and are not listed. No stated cut-off is given here; in the data, active means normalized growth mostly below about 0.91 (no sharp cut-off); inconclusive means no clear call, values can overlap the other calls; inactive means mostly above about 0.92. This is one part of the list.

Experiment: chemical genetic growth profiling, strain panel (AID 1159580);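 further: tested at 20 µM; growth read once vehicle control cultures reached saturation at 30 °C; 1 = growth at the plate median or of vehicle wells; lower values mean less growth of the strain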
Conditions: S. cerevisiae deletion strains, growth OD

Measured: normalized growth

CCCCNc1cc(C(=O)O)cc(S(N)(=O)=O)c1Oc1ccccc1
inactive: locus YAL013W, strain DEP1, hits give low values 0.964 | locus YAL021C, strain ccr4, hits give low values 1.03 | locus YAL026C, strain drs2, hits give low values 1.01 | locus YAL030W, strain snc1, hits give low values 1.01 | locus YAL040C, strain CLN3, hits give low values 0.946 | locus YBL061C, strain skt5, hits give low values 0.992 | locus YBR009C, strain hhf1, hits give low values 0.997 | locus YBR021W, strain FUR4, hits give low values 0.985 | locus YBR023C, strain chs3, hits give low values 0.999 | locus YBR171W, strain sec66, hits give low values 0.998 | locus YBR229C, strain ROT2, hits give low values 0.987 | locus YBR231C, strain swc5, hits give low values 0.99 | locus YBR279W, strain paf1, hits give low values 1.01 | locus YCL011C, strain gbp2, hits give low values 1 | locus YCL016C, strain dcc1, hits give low values 0.993 | locus YCL029C, strain bik1, hits give low values 0.981 | locus YCL069W, strain vba3, hits give low values 1.01 | locus YCR088W, strain abp1, hits give low values 1.01 | locus YDL005C, strain med2, hits give low values 0.999 | locus YDL035C, strain GPR1, hits give low values 0.996 | locus YDL040C, strain nat1, hits give low values 0.999 | locus YDL074C, strain BRE1, hits give low values 1.03 | locus YDL101C, strain DUN1, hits give low values 0.992 | locus YDL134C, strain PPH21, hits give low values 0.965 | locus YDL185W, strain tfp1, hits give low values 0.98 | locus YDL192W, strain arf1, hits give low values 0.991 | locus YDR001C, strain nth1, hits give low values 1.01 | locus YDR069C, strain doa4, hits give low values 1.01 | locus YDR101C, strain arx1, hits give low values 0.992 | locus YDR137W, strain rgp1, hits give low values 1.01 | locus YDR150W, strain NUM1, hits give low values 0.975 | locus YDR159W, strain sac3, hits give low values 0.943 | locus YDR162C, strain NBP2, hits give low values 0.982 | locus YDR195W, strain ref2 0.983 | locus YDR297W, strain sur2, hits give low values 0.997 | locus YDR318W, strain mcm21, hits give low values 0.989 | locus YDR334W, strain swr1, hits give low values 1.02 | locus YDR335W, strain msn5, hits give low values 1.01 | locus YDR363W, strain ESC2, hits give low values 0.992 | locus YDR388W, hits give low values 0.975 | locus YDR392W, strain spt3, hits give low values 0.906 | locus YDR502C, strain sam2, hits give low values 1.01 | locus YEL003W, strain gim4, hits give low values 1.01 | locus YEL037C, strain rad23, hits give low values 1 | locus YEL061C, strain CIN8 (second series), hits give low values 1.03 | locus YEL061C, strain CIN8, hits give low values 0.994 | locus YER002W, strain NOP16, hits give low values 0.986 | locus YER015W, strain faa2, hits give low values 1.01 | locus YER016W, strain bim1, hits give low values 0.987 | locus YER110C, hits give low values 0.978 | locus YER111C, strain swi4, hits give low values 0.998 | locus YER155C, strain BEM2 (second series), hits give low values 0.974 | locus YER155C, strain BEM2, hits give low values 0.989 | locus YER167W, strain BCK2, hits give low values 0.98 | locus YFR010W, strain ubp6, hits give low values 1.01 | locus YGL078C, strain dbp3, hits give low values 0.97 | locus YGL086W, strain mad1, hits give low values 0.998 | locus YGL167C, strain pmr1, hits give low values 1 | locus YGL173C, strain kem1, hits give low values 0.983 | locus YGL227W, strain vid30, hits give low values 0.992 | locus YGL240W, strain doc1, hits give low values 0.996 | locus YGL248W, strain PDE1, hits give low values 1 | locus YGL253W, strain hxk2, hits give low values 1.04 | locus YGR078C, strain PAC10, hits give low values 0.98 | locus YGR135W, strain pre9, hits give low values 0.957 | locus YGR252W, strain gcn5, hits give low values 0.956 | locus YHR013C, strain ard1, hits give low values 0.972 | locus YHR027C, strain rpn1, hits give low values 1.01 | locus YHR030C, strain SLT2, hits give low values 0.983 and 1.03 | locus YHR079C, strain IRE1 (second series), hits give low values 0.99 | locus YHR079C, strain IRE1, hits give low values 1.07 | locus YHR094C, strain hxt1, hits give low values 0.97 | locus YHR129C, strain ARP1, hits give low values 0.99 | locus YHR142W, strain chs7, hits give low values 1.03 | locus YHR200W, strain rpn10, hits give low values 0.984 | locus YIL066C, strain RNR3, hits give low values 0.997 | locus YIL073C, strain SPO22, hits give low values 0.937 | locus YIL125W, strain kgd1, hits give low values 0.973 | locus YIR030C, strain dcg1, hits give low values 0.981 | locus YJL092W, strain hpr5, hits give low values 1.01 | locus YJL095W, strain BCK1 (second series), hits give low values 0.999 | locus YJL095W, strain BCK1, hits give low values 1.03 and 1.02 | locus YJL115W, strain asf1, hits give low values 1 | locus YJL129C, strain trk1, hits give low values 1.01 | locus YJL134W, strain LCB3, hits give low values 0.993 | locus YJL154C, strain vps35, hits give low values 1 | locus YJL164C, strain tpk1, hits give low values 1.01 | locus YJL166W, strain qcr8, hits give low values 1.01 | locus YJL168C, strain set2, hits give low values 0.982 | locus YJL187C, strain SWE1 (second series), hits give low values 1.01 | locus YJR043C, strain POL32, hits give low values 1 | locus YJR066W, strain TOR1, hits give low values 0.966 | locus YJR075W, strain HOC1, hits give low values 0.971
